# According to article PMC7862700, “An all-to-all approach to the identification of sequence-specific readers for epigenetic DNA modifications on cytosine”:
# What was measured:
# Assay in all cases: DAPPL (digital affinity profiling via proximity ligation, sequencing); 10 mM Tris-HCl pH 7.5, 50 mM NaCl, 1 mM DTT, 4% glycerol, room temperature, 30 min; GST-TFs on glutathione beads, 16-mer random dsDNA library, 0.1% formaldehyde crosslink after washing; high values mean tight binding
# Conditions in all cases: protein: recombinant; tags: N-terminal GST; dsDNA, one strand shown
# ETV2 = biological target: T1, ETV2 (Homo sapiens, UniProt O00321 1-342)
# T1 sequence: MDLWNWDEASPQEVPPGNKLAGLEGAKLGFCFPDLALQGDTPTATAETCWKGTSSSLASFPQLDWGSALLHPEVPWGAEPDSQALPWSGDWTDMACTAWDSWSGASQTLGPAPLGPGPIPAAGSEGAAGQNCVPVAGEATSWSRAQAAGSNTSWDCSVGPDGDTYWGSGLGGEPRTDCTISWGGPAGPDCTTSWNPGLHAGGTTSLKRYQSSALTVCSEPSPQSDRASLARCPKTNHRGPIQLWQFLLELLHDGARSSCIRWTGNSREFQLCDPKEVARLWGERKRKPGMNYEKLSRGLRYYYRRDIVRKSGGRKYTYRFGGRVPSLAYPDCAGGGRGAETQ
# Summary of the method: (§1)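 Binding signal is each hexamer's read frequency for a factor divided by its frequency in the tag-only sample. The factors were GST-fused human transcription factors from yeast, captured on glutathione beads, DNA-barcoded and pooled with that sample. Pools were incubated with 200 nmole of a random double-stranded 16-mer DNA library in Tris/NaCl/DTT/glycerol buffer at room temperature for 30 min, then washed, crosslinked with 0.1% formaldehyde, proximity-ligated with BsaI/T4 ligase (1 h, 37 °C), PCR-amplified and sequenced on an Illumina NextSeq500.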
# ELF3 = biological target: T2, ELF3 (Homo sapiens, UniProt P78545 1-371)
# T2 sequence: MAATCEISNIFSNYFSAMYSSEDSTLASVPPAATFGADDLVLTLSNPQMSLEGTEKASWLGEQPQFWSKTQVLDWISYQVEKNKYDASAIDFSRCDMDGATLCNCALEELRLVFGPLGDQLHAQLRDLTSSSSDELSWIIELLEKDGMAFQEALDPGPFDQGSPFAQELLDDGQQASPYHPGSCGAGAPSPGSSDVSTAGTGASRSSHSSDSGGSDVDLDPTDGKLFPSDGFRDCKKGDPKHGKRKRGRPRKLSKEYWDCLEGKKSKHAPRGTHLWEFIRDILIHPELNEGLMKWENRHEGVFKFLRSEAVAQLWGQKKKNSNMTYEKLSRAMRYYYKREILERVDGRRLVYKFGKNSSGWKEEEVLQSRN
# Summary of the method: as §1
# ETV1 = ETV1 (Homo sapiens, UniProt P50549 1-477)
# ETV1, sequence (P50549 whole entry): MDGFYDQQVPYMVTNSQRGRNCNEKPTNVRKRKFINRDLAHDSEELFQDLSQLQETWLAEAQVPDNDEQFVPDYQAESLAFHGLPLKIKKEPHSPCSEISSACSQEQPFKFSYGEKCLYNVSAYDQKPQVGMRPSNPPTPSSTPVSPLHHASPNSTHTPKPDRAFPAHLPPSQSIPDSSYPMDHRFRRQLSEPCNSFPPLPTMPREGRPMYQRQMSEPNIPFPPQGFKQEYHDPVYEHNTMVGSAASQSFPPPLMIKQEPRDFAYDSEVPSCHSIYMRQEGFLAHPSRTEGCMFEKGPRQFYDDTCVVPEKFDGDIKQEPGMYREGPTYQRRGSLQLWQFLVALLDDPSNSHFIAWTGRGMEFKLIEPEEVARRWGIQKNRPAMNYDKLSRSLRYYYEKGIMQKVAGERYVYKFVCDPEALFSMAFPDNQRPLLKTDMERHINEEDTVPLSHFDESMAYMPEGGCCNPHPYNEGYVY
# Summary of the method: as §1
# ERF = biological target: T3, ERF (Homo sapiens, UniProt P50548 1-548)
# T3 sequence: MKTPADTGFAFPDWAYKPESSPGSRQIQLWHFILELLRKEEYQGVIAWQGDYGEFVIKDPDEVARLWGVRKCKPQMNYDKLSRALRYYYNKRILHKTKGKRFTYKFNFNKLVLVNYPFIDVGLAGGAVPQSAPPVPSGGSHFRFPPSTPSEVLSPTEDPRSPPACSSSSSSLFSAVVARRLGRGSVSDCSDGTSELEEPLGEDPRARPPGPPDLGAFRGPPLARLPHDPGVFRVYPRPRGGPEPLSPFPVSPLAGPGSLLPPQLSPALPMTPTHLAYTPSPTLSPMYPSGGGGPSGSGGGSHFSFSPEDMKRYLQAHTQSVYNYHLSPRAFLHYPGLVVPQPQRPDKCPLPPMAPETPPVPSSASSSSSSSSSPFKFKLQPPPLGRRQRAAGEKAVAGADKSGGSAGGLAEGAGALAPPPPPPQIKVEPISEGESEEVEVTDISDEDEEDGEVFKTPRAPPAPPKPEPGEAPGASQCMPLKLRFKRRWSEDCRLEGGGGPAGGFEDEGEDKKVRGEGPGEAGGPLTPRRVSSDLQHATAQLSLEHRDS
# Summary of the method: as §1
# ETV3L = biological target: T4, ETV3L (Homo sapiens, UniProt Q6ZN32 1-361)
# T4 sequence: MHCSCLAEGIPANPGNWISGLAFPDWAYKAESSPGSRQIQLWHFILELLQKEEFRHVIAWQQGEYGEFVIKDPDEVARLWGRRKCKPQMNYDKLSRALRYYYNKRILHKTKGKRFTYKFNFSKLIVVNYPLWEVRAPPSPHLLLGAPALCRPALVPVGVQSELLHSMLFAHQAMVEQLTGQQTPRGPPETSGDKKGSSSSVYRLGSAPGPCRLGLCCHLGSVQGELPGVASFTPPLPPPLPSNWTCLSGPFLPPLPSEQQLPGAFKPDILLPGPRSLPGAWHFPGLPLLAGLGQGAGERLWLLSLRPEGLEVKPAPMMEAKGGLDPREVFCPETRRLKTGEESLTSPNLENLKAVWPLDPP
# Summary of the method: as §1
# ETS2 = biological target: T5, ETS2 (Homo sapiens, UniProt P15036 1-469)
# T5 sequence: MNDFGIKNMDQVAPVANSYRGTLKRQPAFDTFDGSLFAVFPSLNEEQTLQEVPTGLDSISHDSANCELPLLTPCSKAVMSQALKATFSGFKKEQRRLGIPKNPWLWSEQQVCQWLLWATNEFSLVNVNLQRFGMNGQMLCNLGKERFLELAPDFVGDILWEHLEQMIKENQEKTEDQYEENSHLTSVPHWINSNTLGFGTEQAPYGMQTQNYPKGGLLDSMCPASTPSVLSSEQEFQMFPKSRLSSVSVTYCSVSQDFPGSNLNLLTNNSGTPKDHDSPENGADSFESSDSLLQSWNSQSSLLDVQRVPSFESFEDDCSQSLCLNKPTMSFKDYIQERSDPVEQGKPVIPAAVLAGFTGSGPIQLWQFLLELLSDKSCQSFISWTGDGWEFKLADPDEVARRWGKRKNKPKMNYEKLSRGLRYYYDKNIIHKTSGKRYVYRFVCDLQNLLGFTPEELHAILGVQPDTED
# Summary of the method: as §1
# SPDEF = biological target: T6, SPDEF (Homo sapiens, UniProt O95238 1-335)
# T6 sequence: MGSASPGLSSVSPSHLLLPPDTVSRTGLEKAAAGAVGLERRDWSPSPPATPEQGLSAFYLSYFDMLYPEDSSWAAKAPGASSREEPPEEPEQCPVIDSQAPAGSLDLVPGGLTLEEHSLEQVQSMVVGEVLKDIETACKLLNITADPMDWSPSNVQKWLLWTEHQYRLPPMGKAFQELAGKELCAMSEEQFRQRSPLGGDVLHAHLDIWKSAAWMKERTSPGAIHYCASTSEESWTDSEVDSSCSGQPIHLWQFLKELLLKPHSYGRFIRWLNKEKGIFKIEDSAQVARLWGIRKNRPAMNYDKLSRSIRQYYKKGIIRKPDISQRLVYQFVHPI
# Summary of the method: as §1
# ETV7 = biological target: T7, ETV7 (Homo sapiens, UniProt Q9Y603 1-341)
# T7 sequence: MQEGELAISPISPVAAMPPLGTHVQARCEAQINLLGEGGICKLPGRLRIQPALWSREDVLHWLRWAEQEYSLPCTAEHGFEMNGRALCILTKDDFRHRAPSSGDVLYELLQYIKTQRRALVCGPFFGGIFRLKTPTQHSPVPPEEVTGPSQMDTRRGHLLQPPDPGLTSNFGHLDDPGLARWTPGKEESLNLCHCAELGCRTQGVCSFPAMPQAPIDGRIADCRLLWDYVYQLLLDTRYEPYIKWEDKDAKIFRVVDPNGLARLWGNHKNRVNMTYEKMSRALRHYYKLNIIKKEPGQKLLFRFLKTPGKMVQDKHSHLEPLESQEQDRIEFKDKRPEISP
# Summary of the method: as §1
# ETV3 = biological target: T8, ETV3 (Homo sapiens, UniProt P41162-2 1-143)
# T8 sequence: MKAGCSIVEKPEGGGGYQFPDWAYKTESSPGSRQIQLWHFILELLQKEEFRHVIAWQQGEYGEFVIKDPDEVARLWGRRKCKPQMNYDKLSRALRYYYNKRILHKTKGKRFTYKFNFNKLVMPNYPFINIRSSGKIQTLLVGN
# Summary of the method: as §1
# ETV6 = ETV6 (Homo sapiens, UniProt P41212 1-452)
# ETV6, sequence (P41212 whole entry): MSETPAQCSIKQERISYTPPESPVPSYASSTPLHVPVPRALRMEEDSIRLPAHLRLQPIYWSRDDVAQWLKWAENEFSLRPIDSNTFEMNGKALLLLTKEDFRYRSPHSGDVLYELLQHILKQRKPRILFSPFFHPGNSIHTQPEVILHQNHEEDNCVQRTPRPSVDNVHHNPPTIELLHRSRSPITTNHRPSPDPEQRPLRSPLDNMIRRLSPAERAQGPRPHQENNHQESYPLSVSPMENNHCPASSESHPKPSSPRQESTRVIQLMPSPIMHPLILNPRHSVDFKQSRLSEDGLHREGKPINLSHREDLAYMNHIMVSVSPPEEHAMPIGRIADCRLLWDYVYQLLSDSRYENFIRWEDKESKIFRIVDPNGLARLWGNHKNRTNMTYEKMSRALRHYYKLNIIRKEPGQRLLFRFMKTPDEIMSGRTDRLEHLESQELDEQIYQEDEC
# Summary of the method: as §1
sequence,measurement,setting,value
GGTAAA,binding signal,ETV2,"1.03 fold enrichment (6-mer frequency, TF over GST control)"
same,binding signal,ELF3,"1.13 fold enrichment (6-mer frequency, TF over GST control)"
same,binding signal,ETV1,"1.08 fold enrichment (6-mer frequency, TF over GST control)"
same,binding signal,ERF,"1.01 fold enrichment (6-mer frequency, TF over GST control)"
same,binding signal,ETV3L,"1 fold enrichment (6-mer frequency, TF over GST control)"
same,binding signal,ETS2,"1.1 fold enrichment (6-mer frequency, TF over GST control)"
same,binding signal,SPDEF,"1.02 fold enrichment (6-mer frequency, TF over GST control)"
same,binding signal,ETV7,"1.12 fold enrichment (6-mer frequency, TF over GST control)"
same,binding signal,ETV3,"1.06 fold enrichment (6-mer frequency, TF over GST control)"
same,binding signal,ETV6,"1.07 fold enrichment (6-mer frequency, TF over GST control)"
